Pf Dd2 growth: Plasmodium falciparum Dd2 growth inhibition; P. falciparum Dd2 growth, SYBR Green, 72 h; Potency, µM (doses to about 28.9 µM), most hits filed as inhibitors; 120,000 tested, 4.3% active; active = well fitted inhibition curve with a large enough effect; note: nearly all actives have a fitted effect of over 65% in size
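Infected erythrocytes (Dd2, 0.3% parasitemia, 2.5% hematocrit final) are added to compound in RPMI-1640/Albumax II medium, grown 72 h at 37C in low oxygen, then lysed with saponin/Triton-X containing SYBR Green and read by fluorescence.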
A number is an active result; – = inactive. This excerpt belongs to a sample that is enriched for hits.

SMILES	Pf Dd2 growth
CCOc1cc(C2CC(=O)Nc3cc4c(cc32)OCCO4)ccc1O (stereo not given)	–
CN(C)C[C@@H]1CN(C2CCOCC2)C[C@H]1NC(=O)c1ccc(F)c(Cl)c1	–
Cc1ccc(OCCSc2nc3ccc(NC(=O)COc4ccc(F)cc4)cc3s2)cc1	–
CCN1CCC(N(Cc2ccc3c(c2)OCO3)C(=O)Nc2cccc(C)c2C)CC1	–
CC(C)(C)CC(=O)N1CCN(c2nc(-c3ccccc3)nc3c2CCC3)CC1	–
Cc1ccc(-c2nc3cc(Cl)ccc3o2)cc1NC(=O)c1cc([N+](=O)[O-])ccc1N1CCOCC1	–
NCCN1C(=O)CC[C@H]2CN(C(=O)c3ccc(Cl)s3)CC[C@H]21	–
COc1ccc(NC(=O)C2(C)CCc3cnc(N4CCOCC4)nc32)cc1 (stereo not given)	–
COc1ccc(CC(=O)N2CCC3(C2)C(=O)N(CCc2ccccc2)c2ccccc23)cc1 (stereo not given)	–
Fc1ccc(-c2cc(CC3(NCc4cccc5c4OCO5)COC3)no2)cc1	–
CCN1CCN(CCCNC(=O)Cn2c(-c3cccs3)cc3cc(Cl)ccc32)CC1	11.2µM
COc1cc(Cl)c(C)cc1Nc1c2c(nc3ccccc13)CCC2	8.9µM
CCc1ccc(NC(=O)Cn2c(N3CCN(c4ccccc4)CC3)nc(C)cc2=O)cc1	–
Cc1ccc(OCCSc2nnc(-c3cccs3)o2)cc1	11µM
Cc1cnc(-c2cccnc2)n1CC1CCN(CC2CC2)CC1	–
O=C(Nc1ccccc1)c1cnc2c(c1)N(C(=O)Cc1ccc(O)cc1)CCC2	–
CCOc1ccc(N2CC(c3nc4ccccc4n3CCOc3ccccc3OC)CC2=O)cc1 (stereo not given)	13µM
CCCC1CCN(C(=O)c2coc(COc3ccc4ccc(OC)cc4c3)n2)C1 (stereo not given)	–
CCCNC(=O)C1c2ccccc2C(=O)N(C2CCCCC2)C12CCCCC2 (stereo not given)	–
Cc1ccc(C(=O)N2CCC3(CC2)N=C(c2ccc(Cl)cc2)NO3)cc1F	–
CCc1cccc(NC(=O)Cn2cc(C(=O)c3ccncc3)c(=O)c3cc(C)c(C)cc32)c1	10µM
CCC1Oc2ccc(NC(=O)Cc3ccc(F)cc3)cc2CN(Cc2cccc(OC)c2)C1=O (stereo not given)	4µM
COc1ccc(C(=O)N[C@@H]2CCC[C@@H]2C(=O)NCc2cccc(OC)c2OC)cc1	–
N[C@@H](Cc1cnc[nH]1)C(=O)N1CCC(c2cc(-c3ccccc3Cl)n[nH]2)CC1	–
COc1ccc(CN2C(=O)[C@@H]3C[C@@H](O)CN3C3(CN(C(C)C)C3)C2=O)cc1	–
SMILES	Pf Dd2 growth
COc1ccc(-c2c(C)c3ccc(O)c(CN4CCCC(C)C4)c3oc2=O)cc1OC (stereo not given)	11µM
COC(=O)C(=O)N[C@H]1C[C@@H](Cc2cc(-c3ccccc3)on2)C1(C)C	–
O=C(NC1CCN(Cc2ccccc2)CC1)c1ccc(Cn2c(=O)c3ccccc3n(Cc3ccc(Cl)cc3)c2=O)cc1	5µM
Cc1ccccc1Nc1c(-c2ccc(N3CCOCC3)cc2)nc2cccc(C)n12	10µM
Cc1ncccc1Oc1ncnc(N2CCC3(CC(=O)NC3=O)C2)c1C (stereo not given)	–
CCc1nc2c(c(-c3ccc(Cl)cc3)n1)CCN(Cc1cc(C)on1)CC2	–
O=C(O)CCNc1c(-c2ccc(F)cc2)nc2cnccn12	–
COc1ccc([S+](=O)([O-])N2CCC(N3CCOCC3=O)CC2)cc1	–
Cc1nc(CC2CCN(c3nccc(-c4cccnc4)n3)CC2)no1	–
COC(=O)c1ccc(-c2nc(-c3ccc(OC)c(OC)c3)no2)cc1	–
CCOc1ccc(Nc2c(S(=O)(=O)c3ccc(C)cc3)cnc3cc(OC)c(OC)cc23)cc1	–
COc1ccc(-c2nc3c(c(SCC(=O)Nc4cccc(O)c4)n2)Cc2c(CO)cnc(C)c2O3)cc1	5.6µM
CCc1ncc(C(=O)N2CCN(Cc3ccccc3C#N)CC2)cn1	–
Cc1cccc(C)c1CN1CCCC12Cc1ccccc1CNC2=O (stereo not given)	2.5µM
CN(C)c1nc(-c2ccccc2)nc2c1CCN(C(=O)C1CCOC1)C2 (stereo not given)	–
CC(C)OCCCNC(=O)c1ccc(CSc2nc3cccnc3n2Cc2ccccc2)cc1	–
O=c1[nH]ccn1C1CCN(Cc2ccccc2C(F)(F)F)CC1	–
Cc1ccc(C(=O)N2CCC3(CC(C(C)C)=NO3)C2)cc1 (stereo not given)	–
Cc1ccc(OCCSc2nnc(-c3cccs3)o2)cc1Cl	–
CC(=O)N1CCCC(c2nc(-c3cccnc3)no2)CCNC(=O)CC1 (stereo not given)	–
Cc1ccccc1NC(=O)c1c(NC(=O)c2ccccc2)sc2c1CCC2	–
COCCn1ncc(N2CCC(NC(=O)c3ccc(C(C)C)cc3)CC2)cc1=O	–
Cc1nc2c(c(-c3ccc(O)cc3)n1)CN(Cc1cccc3ccccc13)CC2	–
Fc1ccc(Cc2nc3nccc(-c4ccsc4)n3n2)cc1	–
CSc1ccc(NC(=O)c2cc3c(s2)CN(C2CC2)C3)cc1	10µM
SMILES	Pf Dd2 growth
CC(C)CCNC(=O)CC1Sc2ncccc2N(C)C1=O (stereo not given)	–
COc1cc(C)c2c(c1C)C[C@H](C(C)C(=O)N1CCCCC1)CC2 (stereo not given in full)	–
COc1ccc(-n2nc3ccc(NC(=O)c4cccc(OCCC(C)C)c4)cc3n2)cc1	–
O=C(NCCC1CCN(C(=O)Nc2ccc(F)cc2F)CC1)c1ccco1	–
CSCCCN1CCC(Oc2ccc3ncccc3c2)(C(=O)O)CC1	–
NC(=O)c1cccc(CN2CCC3(CC2)CC(Cc2ccccc2)=NO3)c1	–
O=C(Cn1ccn2nc(-c3ccccc3)c(CO)c2c1=O)Nc1ccc(F)cc1F	–
CCc1cccc2c(C(CC(=O)NCCOC)c3ccc(OC)c(OC)c3)c[nH]c12 (stereo not given)	–
Cc1cc(C(=O)N2CCC(Oc3ccc(C(=O)NC4CCCC4)cc3Cl)CC2)n(C)n1	–
Cc1cc(C)n(CCC(=O)NCCC2CCN(C(=O)Nc3ccccc3)CC2)n1	–
CN1C(=O)C2(CCN(C(=O)CCCS(N)(=O)=O)CC2)c2ccccc21	–
CCCCCNc1ncnc2c1CN(C1CCNCC1)C(=O)CN2C	–
COCCCNC(=O)c1ccc(Cn2c(=O)c3ccccc3n(Cc3ccc(Cl)cc3)c2=O)cc1	–
COc1cc(OC)cc(-c2cc3nc(C)c(CCC(=O)Nc4ccc(C(C)=O)cc4)c(C)n3n2)c1	–
O=C(O)c1ccc(CN2Cc3[nH]cnc3C[C@H]2c2nc(-c3ccc(F)cc3)no2)cc1	–
O=S(=O)(N[C@H]1[C@H](O)[C@H](O)C[C@@H]1c1ccccc1)c1ccc(C(F)(F)F)cc1	–
COc1ccccc1CN1CCCC(CN(CCN(C)C)C(=O)c2cc(C(C)C)no2)C1 (stereo not given)	–
CCOC(=O)C1CCN(C(=O)c2cc(-c3ccncc3)cn2Cc2ccccc2C)CC1	6.3µM
CCC(=O)N1Cc2ccccc2CC2(CCCN2Cc2ccc(OC)cc2)C1 (stereo not given)	–
CC(=O)N(C1CC1)C1CCOC2(CCN(C(=O)Cc3c(C)noc3C)CC2)C1 (stereo not given)	–
CCOc1ccc(N(C(=O)Cn2nnc3ccccc32)C(C(=O)NCc2ccccc2)c2ccc(OC)cc2)cc1 (stereo not given)	–
O=C(c1ccco1)N(Cc1cccnc1)c1nc2c(F)cccc2s1	–
O=C(NCc1cccs1)c1ccc(Cn2c(SCc3cccc(F)c3)nc3cccnc32)cc1	–
O=C(C[C@@H]1CCNC[C@@H]1Cc1cc(CC2CCCCC2)on1)NCc1ccco1	–
